Hits are enriched below; roughly 12% of the tested compounds scored in any of these assays.
Sfp PPTase inh: qHTS Assay for Inhibitors of Bacillus subtilis Sfp phosphopantetheinyl transferase (PPTase); 4'-phosphopantetheinyl transferase ffp (Bacillus subtilis), Q9F4F7; Biochemical Sfp PPTase activity, qHTS; Potency, µM, for the others: largest response in the series, negative = inhibition, usual class: inhibitors; 3.5% of 310,000 active; AID 1490, 2009;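 note: the enzyme is Sfp with the accession as filed and its product quenches rhodamine fluorescence; 0% = enzyme reaction without inhibitor and -100% = no enzyme wells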
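Fluorescence-quenching assay with 15 nM Sfp, 5 uM rhodamine-CoA and 12.5 uM BHQ-2-labelled ybbR peptide in pH 7.6 Hepes/MgCl2 buffer. Enzyme was pre-incubated with compound for 15 min at room temperature. Rate was taken from the 30-min fluorescence change (525/598 nm).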
HP1b binding inh: HTS for Inhibitors of HP1-beta Chromodomain Interactions with Methylated Histone Tails; 0.56% of 390,000 active; Chromobox protein homolog 1 (Homo sapiens), P83916; AID 540317, 2011; Potency, µM (series often up to 114 µM), for the others: at the top dose activity change, negative = inhibition, hits mostly inhibitors; AlphaScreen HP1-beta / biotin-H3K9me3 peptide binding; note: nearly all actives have a fitted effect of over 70% in size
Target sequence (P83916 whole entry, looked up): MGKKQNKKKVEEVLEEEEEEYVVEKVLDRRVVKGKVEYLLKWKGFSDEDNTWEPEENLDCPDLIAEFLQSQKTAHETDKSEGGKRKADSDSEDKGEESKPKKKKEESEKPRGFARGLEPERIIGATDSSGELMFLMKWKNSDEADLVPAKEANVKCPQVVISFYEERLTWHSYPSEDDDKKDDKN
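Compound inhibition of the preformed complex between 50 nM HP1-beta and 50 nM biotinylated H3K9me3 peptide was read by AlphaScreen. Buffer was PBS pH 7.4 with 0.01% Tween-20. Incubations ran 30 min at room temperature, with 10 ug/mL donor/acceptor beads.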
JMJD2A Tudor: qHTS Assay for Inhibitors of JMJD2A-Tudor Domain | Lysine-specific demethylase 4A (Homo sapiens), O75164 | AlphaScreen JMJD2A-Tudor / H3K4me3 peptide binding | Potency, µM (titrated, usually from 114 µM), without a hit: at the highest dose activity change, negative = inhibition, usual class: inhibitors | 4.4% of 390,000 active | AID 504339, 2011; note: % is set by controls: 0 for no effect and ±100 for the full control effect; nearly all actives have a fitted effect of over 50% in size
G9a block: qHTS Assay for Inhibitors of Histone Lysine Methyltransferase G9a; Histone-lysine N-methyltransferase EHMT2 (Homo sapiens), Q96KQ7; G9a H3K9 monomethylation, AlphaScreen, 2 h; Potency, µM (highest dose often 102 µM), for inactives: top-dose activity, negative = inhibition, hits mostly inhibitors; 8.8% of 350,000 active; AID 504332, 2011; note: % is set by controls: 0 for no effect and ±100 for the full control effect; nearly all actives have a fitted effect of over 75% in size
Target sequence (Q96KQ7 913-1193 limits assumed): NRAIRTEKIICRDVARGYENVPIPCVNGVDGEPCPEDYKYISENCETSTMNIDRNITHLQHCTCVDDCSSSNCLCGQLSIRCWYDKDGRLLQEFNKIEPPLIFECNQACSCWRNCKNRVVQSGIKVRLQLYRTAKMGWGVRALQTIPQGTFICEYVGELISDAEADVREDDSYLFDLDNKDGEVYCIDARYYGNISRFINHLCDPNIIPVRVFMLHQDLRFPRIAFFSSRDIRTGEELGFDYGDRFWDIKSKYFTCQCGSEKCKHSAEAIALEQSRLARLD
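AlphaScreen read-out: biotin-H3K9 peptide (500 nM) methylation by 20 nM enzyme with 20 uM SAM, 2 h at room temperature after 15 min compound preincubation; anti-monomethyl H3K9 antibody plus donor/acceptor beads, 10 min dark.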
BAZ2B block: qHTS Assay for Inhibitors of BAZ2B; 4.4% of 360,000 active; AlphaScreen BAZ2B-H3K14Ac peptide displacement; Potency, µM (highest dose often 114 µM), without a hit: top-dose activity change, negative = inhibition, hits mostly inhibitors; note: % is set by controls: 0 for no effect and ±100 for the full control effect; nearly all actives have a fitted effect of over 60% in size
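Inhibition is scored as reduced AlphaScreen emission. The BAZ2B/b-H3(5-23)K14Ac complex (50 nM each) in PBS pH 7.4, 0.01% Tween-20 meets compound (up to 110 uM) for 30 min at RT before bead addition.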
L3MBTL1 block: qHTS Assay for the Inhibitors of L3MBTL1; Lethal(3)malignant brain tumor-like protein 1 (Homo sapiens), Q9Y468; AlphaScreen L3MBTL1–H3K9me1 peptide binding; Potency, µM (highest dose often 57.1 µM), for the others: at the highest dose activity, negative = inhibition, hits mostly inhibitors; 0.66% of 230,000 active; AID 485360, 2010; note: % is set by controls: 0 for no effect and ±100 for the full control effect; nearly all actives have a fitted effect of over 60% in size
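Displacement of a biotinylated histone H3(1-15) peptide monomethylated at Lys9 (75 nM) from L3MBTL1 (50 nM) was measured by AlphaScreen after a 30 min room-temperature compound incubation; cefsulodin titration served as intraplate control.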
* marks the source's active call; other numbers are inactive results; [ ] = remark or other dose. Calls come from the whole dose curve; as a rule, active = well fitted curve in the direction sought with a large enough effect; inconclusive = small, poorly fitted or top-dose-only effect, or another doubt; inactive = no such curve, though single readings can be large; an effect the other way counts as inactive or inconclusive. Potency is the fitted concentration of half-maximal effect.

How did O=C(O)c1n[nH]c2c1CCCCC2 do in these assays?
Sfp PPTase inh: -29%; HP1b binding inh: 3%; JMJD2A Tudor: inconclusive; G9a block: 10µM*; BAZ2B block: 50µM*; L3MBTL1 block: 10%

How did COc1ccc(-c2nnc(SCC(=O)c3cccs3)n2-c2ccc(Cl)cc2)cc1 do in these assays?
Sfp PPTase inh: -13%; HP1b binding inh: 39%; JMJD2A Tudor: -10%; G9a block: inconclusive; BAZ2B block: -8%; L3MBTL1 block: 8%

What do the screens show for `COc1ccc(-c2nc(CC(=O)Nc3cccc(S(=O)(=O)NC4=NCCC4)c3)cs2)cc1`?
HP1b binding inh: 24%; JMJD2A Tudor: -18%; G9a block: 10%[2.33 µM]; BAZ2B block: inconclusive; L3MBTL1 block: 32%

What do the screens show for `O=c1cc(CN2CCN(Cc3ccccc3)CC2)c2ccc(O)c(O)c2o1`?
Sfp PPTase inh: 79µM*; HP1b binding inh: 4%; JMJD2A Tudor: inconclusive; G9a block: 35µM*; BAZ2B block: 40µM*

How did COc1ccc(/C=N/N2CCN(c3ccccc3)CC2)cc1Br do in these assays?
Sfp PPTase inh: 10%; HP1b binding inh: 18%; JMJD2A Tudor: -8%; G9a block: -7%; BAZ2B block: 4%; L3MBTL1 block: 0%

What do the screens show for `CC(=O)N1CCCc2cc(S(=O)(=O)Nc3ccc(C)c(C)c3)ccc21`?
JMJD2A Tudor: -18%

Results for CN1CCCN(CC(O)COCc2cccs2)CC1 (stereo not drawn) ?
Sfp PPTase inh: 13%; HP1b binding inh: 21%; JMJD2A Tudor: -12%; G9a block: 40µM*; BAZ2B block: 12%; L3MBTL1 block: 7%

Results for O=C(CCCN1C(=O)/C(=C/c2cccs2)SC1=S)Nc1cccc(C(=O)O)c1 ?
Sfp PPTase inh: 13%; HP1b binding inh: 0%; JMJD2A Tudor: -36%; G9a block: inconclusive; BAZ2B block: -33%; L3MBTL1 block: -5%

How did Cn1nnnc1SCCNCc1cccc2ccccc12 do in these assays?
Sfp PPTase inh: 1%; HP1b binding inh: 14%; JMJD2A Tudor: -24%; G9a block: 50µM*; BAZ2B block: 4%; L3MBTL1 block: 7%

Results for COc1cccc(Nc2ncc3nc(C)c(=O)n(Cc4cccs4)c3n2)c1 ?
Sfp PPTase inh: 17%; G9a block: 1%[0.501 µM]

How did COc1cccc(C(=O)N(C)c2nnc(-c3ccncc3)s2)c1 do in these assays?
Sfp PPTase inh: 5%; HP1b binding inh: 30%; JMJD2A Tudor: -13%; G9a block: 79µM*; BAZ2B block: 1%; L3MBTL1 block: 2%

How did COc1ccc(-n2c(O)c(/C=N/NS(=O)(=O)c3ccc(C)c([N+](=O)[O-])c3)c3ccccc3c2=O)cc1OC do in these assays?
Sfp PPTase inh: 12%; HP1b binding inh: inconclusive; JMJD2A Tudor: 40µM*; G9a block: 1%[12.7 µM]; BAZ2B block: 50µM*; L3MBTL1 block: -15%

What do the screens show for `Brc1ccc(-c2nn3c(-c4ccccn4)nnc3s2)o1`?
Sfp PPTase inh: 8.9µM*; HP1b binding inh: 34%; JMJD2A Tudor: 14µM*; G9a block: 20µM*; BAZ2B block: 18µM*; L3MBTL1 block: inconclusive

What do the screens show for `Cc1oc(-c2ccc(Cl)cc2)cc1C(=O)/C(C#N)=C/Nc1cccc(OC(F)(F)F)c1`?
Sfp PPTase inh: 3%; HP1b binding inh: 17%; JMJD2A Tudor: -13%; G9a block: 50µM*; BAZ2B block: -16%; L3MBTL1 block: -12%
